# Assays:
# Assay in all cases: DAPPL (digital affinity profiling via proximity ligation, sequencing); 10 mM Tris-HCl pH 7.5, 50 mM NaCl, 1 mM DTT, 4% glycerol, room temperature, 30 min; GST-TFs on glutathione beads, 16-mer random dsDNA library, 0.1% formaldehyde crosslink after washing; high values mean tight binding
# FEV = target: T1, FEV (Homo sapiens, UniProt Q99581 1-238); conditions: protein: recombinant; tags: N-terminal GST; dsDNA, one strand shown
# T1 sequence: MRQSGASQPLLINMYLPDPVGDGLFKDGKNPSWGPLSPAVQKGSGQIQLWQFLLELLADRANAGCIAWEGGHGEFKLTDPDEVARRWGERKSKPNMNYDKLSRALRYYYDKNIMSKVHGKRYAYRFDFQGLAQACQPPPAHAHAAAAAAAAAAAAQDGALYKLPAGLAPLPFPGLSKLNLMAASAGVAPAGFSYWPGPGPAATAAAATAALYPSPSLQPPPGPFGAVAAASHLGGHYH
# In short: (§1)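 Sequencing on an Illumina NextSeq500 followed washing, crosslinking with 0.1% formaldehyde, proximity ligation (BsaI/T4 ligase, 1 h, 37 °C) and PCR amplification of pools that had been incubated for 30 min at room temperature with 200 nmole of a random double-stranded 16-mer DNA library in Tris/NaCl/DTT/glycerol buffer. Each pool held DNA-barcoded human transcription factors, expressed in yeast as GST fusions and captured on glutathione beads, plus a tag-only sample. Binding signal is a hexamer's read frequency for a factor divided by its frequency in the tag-only sample.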
# ETV5 = ETV5 (Homo sapiens, UniProt P41161 1-510); conditions: protein: recombinant; tags: N-terminal GST; dsDNA, one strand shown
# In short: as §1
# HSF1 = HSF1 (Homo sapiens, UniProt Q00613 1-529); conditions: protein: recombinant; tags: N-terminal GST; chain copies: 3; dsDNA, one strand shown
# In short: as §1
# SPIC = target: T2, SPIC (Homo sapiens, UniProt Q8N5J4 1-248); conditions: protein: recombinant; tags: N-terminal GST; dsDNA, one strand shown
# T2 sequence: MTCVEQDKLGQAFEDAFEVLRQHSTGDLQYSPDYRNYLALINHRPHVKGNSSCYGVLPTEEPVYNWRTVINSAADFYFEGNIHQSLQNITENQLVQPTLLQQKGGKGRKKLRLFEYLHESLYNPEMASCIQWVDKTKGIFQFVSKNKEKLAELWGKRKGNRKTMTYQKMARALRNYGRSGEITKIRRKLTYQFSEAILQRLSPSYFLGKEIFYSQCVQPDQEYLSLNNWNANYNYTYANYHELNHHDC
# In short: as §1
# ELF4 = ELF4 (Homo sapiens, UniProt Q99607 1-663); conditions: protein: recombinant; tags: N-terminal GST; dsDNA, one strand shown
# In short: as §1
# ELK4 = target: T3, ELK4 (Homo sapiens, UniProt P28324-2 1-405); conditions: protein: recombinant; tags: N-terminal GST; dsDNA, one strand shown
# T3 sequence: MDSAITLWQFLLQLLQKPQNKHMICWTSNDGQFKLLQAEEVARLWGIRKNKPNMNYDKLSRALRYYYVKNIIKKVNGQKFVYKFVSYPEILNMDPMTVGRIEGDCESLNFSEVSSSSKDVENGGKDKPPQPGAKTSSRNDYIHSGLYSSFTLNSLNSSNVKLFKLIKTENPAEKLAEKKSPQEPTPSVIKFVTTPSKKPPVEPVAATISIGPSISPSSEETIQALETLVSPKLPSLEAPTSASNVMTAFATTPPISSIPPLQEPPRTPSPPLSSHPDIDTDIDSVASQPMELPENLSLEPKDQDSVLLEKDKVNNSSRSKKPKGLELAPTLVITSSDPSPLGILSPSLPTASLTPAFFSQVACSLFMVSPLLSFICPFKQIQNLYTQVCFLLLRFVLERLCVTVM
# In short: as §1
# ETV2 = target: T4, ETV2 (Homo sapiens, UniProt O00321 1-342); conditions: protein: recombinant; tags: N-terminal GST; dsDNA, one strand shown
# T4 sequence: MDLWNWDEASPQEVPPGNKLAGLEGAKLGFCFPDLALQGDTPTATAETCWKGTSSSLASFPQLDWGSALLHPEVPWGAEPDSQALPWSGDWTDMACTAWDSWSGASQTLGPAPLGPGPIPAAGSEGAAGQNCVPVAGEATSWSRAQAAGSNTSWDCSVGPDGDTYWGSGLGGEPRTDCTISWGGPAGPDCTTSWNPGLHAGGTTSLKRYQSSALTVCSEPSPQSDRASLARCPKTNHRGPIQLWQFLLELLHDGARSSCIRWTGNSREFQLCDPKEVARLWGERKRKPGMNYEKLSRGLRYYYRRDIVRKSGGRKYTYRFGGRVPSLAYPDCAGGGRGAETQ
# In short: as §1
# ELF3 = target: T5, ELF3 (Homo sapiens, UniProt P78545 1-371); conditions: protein: recombinant; tags: N-terminal GST; dsDNA, one strand shown
# T5 sequence: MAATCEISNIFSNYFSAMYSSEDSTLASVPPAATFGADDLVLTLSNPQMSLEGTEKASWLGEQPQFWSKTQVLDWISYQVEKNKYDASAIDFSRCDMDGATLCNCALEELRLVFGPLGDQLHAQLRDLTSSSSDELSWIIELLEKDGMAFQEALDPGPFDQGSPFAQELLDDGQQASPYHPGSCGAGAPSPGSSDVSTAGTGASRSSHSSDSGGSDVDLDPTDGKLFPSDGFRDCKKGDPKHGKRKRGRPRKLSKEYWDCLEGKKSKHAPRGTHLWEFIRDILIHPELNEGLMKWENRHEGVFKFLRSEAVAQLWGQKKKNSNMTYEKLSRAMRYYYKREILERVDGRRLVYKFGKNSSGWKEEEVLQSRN
# In short: as §1
# CRX = CRX (Homo sapiens, UniProt O43186 1-299); conditions: protein: recombinant; tags: N-terminal GST; dsDNA, one strand shown
# In short: as §1
# ETV1 = ETV1 (Homo sapiens, UniProt P50549 1-477); conditions: protein: recombinant; tags: N-terminal GST; dsDNA, one strand shown
# In short: as §1
# ETV5, sequence (P41161 whole entry): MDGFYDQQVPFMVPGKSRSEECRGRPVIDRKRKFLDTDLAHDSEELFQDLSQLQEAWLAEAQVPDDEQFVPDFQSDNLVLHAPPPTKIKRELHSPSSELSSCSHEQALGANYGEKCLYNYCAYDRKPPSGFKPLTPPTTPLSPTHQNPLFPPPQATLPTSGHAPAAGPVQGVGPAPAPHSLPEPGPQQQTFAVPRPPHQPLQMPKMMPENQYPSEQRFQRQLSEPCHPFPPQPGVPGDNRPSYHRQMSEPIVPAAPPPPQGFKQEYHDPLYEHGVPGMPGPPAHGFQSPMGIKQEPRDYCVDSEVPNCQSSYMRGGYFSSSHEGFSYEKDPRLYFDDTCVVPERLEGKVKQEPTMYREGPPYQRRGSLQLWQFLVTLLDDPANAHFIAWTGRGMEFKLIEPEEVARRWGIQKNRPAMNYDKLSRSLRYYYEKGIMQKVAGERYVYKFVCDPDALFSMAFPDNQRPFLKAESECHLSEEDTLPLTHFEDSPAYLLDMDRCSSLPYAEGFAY
# ELF4, sequence (Q99607 whole entry): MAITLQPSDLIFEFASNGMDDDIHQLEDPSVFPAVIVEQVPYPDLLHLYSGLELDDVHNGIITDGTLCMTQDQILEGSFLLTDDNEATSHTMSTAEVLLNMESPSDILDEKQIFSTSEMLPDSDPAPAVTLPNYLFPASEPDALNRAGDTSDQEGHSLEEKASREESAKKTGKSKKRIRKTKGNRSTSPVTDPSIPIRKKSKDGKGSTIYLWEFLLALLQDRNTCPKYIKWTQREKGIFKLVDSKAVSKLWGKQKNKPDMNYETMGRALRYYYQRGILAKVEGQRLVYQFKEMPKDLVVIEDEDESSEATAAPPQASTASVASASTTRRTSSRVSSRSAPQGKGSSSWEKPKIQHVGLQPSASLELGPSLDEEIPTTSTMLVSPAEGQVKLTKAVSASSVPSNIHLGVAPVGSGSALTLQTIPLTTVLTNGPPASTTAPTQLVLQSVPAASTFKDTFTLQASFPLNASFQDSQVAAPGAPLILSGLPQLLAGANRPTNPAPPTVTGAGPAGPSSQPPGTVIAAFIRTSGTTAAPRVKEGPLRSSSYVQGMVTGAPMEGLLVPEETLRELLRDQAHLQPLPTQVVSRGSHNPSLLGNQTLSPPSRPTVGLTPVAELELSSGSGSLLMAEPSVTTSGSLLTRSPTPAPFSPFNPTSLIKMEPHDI
# ETV1, sequence (P50549 whole entry): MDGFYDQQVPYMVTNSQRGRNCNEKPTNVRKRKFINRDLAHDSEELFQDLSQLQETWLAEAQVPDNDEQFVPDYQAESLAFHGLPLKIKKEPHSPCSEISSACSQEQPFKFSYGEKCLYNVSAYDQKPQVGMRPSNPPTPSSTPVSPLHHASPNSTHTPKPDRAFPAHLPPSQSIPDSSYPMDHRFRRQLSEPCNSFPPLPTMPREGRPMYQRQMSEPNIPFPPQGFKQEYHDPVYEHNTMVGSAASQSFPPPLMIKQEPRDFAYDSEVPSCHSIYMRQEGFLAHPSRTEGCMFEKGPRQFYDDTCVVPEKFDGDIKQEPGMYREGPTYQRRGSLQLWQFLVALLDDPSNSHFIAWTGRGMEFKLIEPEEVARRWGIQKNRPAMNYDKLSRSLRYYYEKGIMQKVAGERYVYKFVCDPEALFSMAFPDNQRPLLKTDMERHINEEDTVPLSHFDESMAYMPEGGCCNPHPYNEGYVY
# HSF1, sequence (Q00613 whole entry): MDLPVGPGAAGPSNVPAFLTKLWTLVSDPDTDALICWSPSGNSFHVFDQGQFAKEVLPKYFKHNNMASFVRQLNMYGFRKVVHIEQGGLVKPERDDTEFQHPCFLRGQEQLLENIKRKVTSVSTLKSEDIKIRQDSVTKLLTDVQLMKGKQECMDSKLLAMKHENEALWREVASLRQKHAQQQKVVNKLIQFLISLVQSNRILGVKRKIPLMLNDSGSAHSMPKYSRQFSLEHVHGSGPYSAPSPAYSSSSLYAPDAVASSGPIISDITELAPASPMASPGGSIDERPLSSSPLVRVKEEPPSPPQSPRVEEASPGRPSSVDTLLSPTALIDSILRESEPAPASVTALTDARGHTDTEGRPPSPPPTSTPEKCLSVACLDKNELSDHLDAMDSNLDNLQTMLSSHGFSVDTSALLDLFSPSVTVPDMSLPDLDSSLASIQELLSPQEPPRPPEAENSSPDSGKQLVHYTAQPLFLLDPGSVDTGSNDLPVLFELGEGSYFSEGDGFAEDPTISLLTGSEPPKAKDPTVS
# CRX, sequence (O43186 whole entry): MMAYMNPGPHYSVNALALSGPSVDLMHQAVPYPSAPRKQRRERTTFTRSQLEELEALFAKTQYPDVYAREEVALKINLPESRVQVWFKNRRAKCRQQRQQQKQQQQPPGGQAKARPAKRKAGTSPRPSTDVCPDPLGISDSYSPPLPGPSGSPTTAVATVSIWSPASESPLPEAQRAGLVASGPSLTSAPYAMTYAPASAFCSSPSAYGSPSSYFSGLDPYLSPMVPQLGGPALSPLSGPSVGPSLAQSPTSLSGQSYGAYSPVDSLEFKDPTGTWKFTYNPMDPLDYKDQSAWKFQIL
sequence,measurement,setting,value
TTAGCA,binding signal,FEV,"1.23 fold enrichment (6-mer frequency, TF over GST control)"
same,binding signal,ETV5,"1.15 fold enrichment (6-mer frequency, TF over GST control)"
same,binding signal,HSF1,"1.7 fold enrichment (6-mer frequency, TF over GST control)"
same,binding signal,SPIC,"1.22 fold enrichment (6-mer frequency, TF over GST control)"
same,binding signal,ELF4,"1.33 fold enrichment (6-mer frequency, TF over GST control)"
same,binding signal,ELK4,"1.33 fold enrichment (6-mer frequency, TF over GST control)"
same,binding signal,ETV2,"1.27 fold enrichment (6-mer frequency, TF over GST control)"
same,binding signal,ELF3,"1.3 fold enrichment (6-mer frequency, TF over GST control)"
same,binding signal,CRX,"2.38 fold enrichment (6-mer frequency, TF over GST control)"
same,binding signal,ETV1,"1.32 fold enrichment (6-mer frequency, TF over GST control)"
